Results reported in PubChem BioAssay.
Active and inactive are the calls of the source.

Tests used:
[1] = small molecules captured by biotinylated probe aFSTL3 – biochemical, small-molecule microarray, fluorescence 635/667, stem cell growth factor project, primary screen (AID 1064); conditions: higher = more signal;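 note: measures binding of the biotinylated anti-FSTL3 antibody to printed compounds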
[2] = binders from COS7 lysate, DM2A8 probe, primary screen, torsin A project, cell lysate, small-molecule microarray, fluorescence 635/667 (AID 1065); conditions: higher = more signal, COS7 lysate expressing mutant human TOR1A
[3] = small molecules captured by biotinylated probe aFGF2 – biochemical, small-molecule microarray, fluorescence 635/667, stem cell growth factor project, primary screen (AID 1067); conditions: higher = more signal;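 note: measures binding of biotinylated aFGF2 protein to printed compounds on slides; z-score merges feature fluorescence and signal-to-noise across triplicate slides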
[4] = small molecules captured by biotinylated probe aFGF10 – biochemical, small-molecule microarray, fluorescence 635/667, stem cell growth factor project, primary screen (AID 1071); conditions: higher = more signal;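 note: score merges 667 nm spot intensity and signal to noise from triplicate slides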
[5] = target: Neurogenic locus notch homolog protein 2 (Homo sapiens) (UniProt Q04721); experiment: small molecules binding Notch2 protein – biochemical, small-molecule microarray, 635 nm fluorescence, stem cell growth factors, primary screen (AID 1073); conditions: higher = more signal
[6] = target: Pro-neuregulin-1, membrane-bound isoform (Homo sapiens) (UniProt Q02297); experiment: small molecules binding neuregulin-1 protein – biochemical, small-molecule microarray, fluorescence 635/667, psychiatric disease protein project, primary screen (AID 1075); conditions: NRG1 binding, 635 nm fluorescence, higher = more signal;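 note: score combines 667 nm spot fluorescence with signal to noise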
[7] = tested on: Neuregulin-1 EGF-like domain; experiment: small molecules binding NRG1 EGF domain – biochemical, small-molecule microarray, 635 nm fluorescence, primary screen (AID 1081); conditions: higher = more signal;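 note: binding of the protein to compounds printed on small-molecule microarray slides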
[8] = FRG1 expression reporter modulators in myotubes – cell-based, C2C12 myotubes, firefly/Renilla luciferase, luminescence, FRG1 inhibition for FSHD, primary screen (AID 1084); conditions: FRG1 promoter luciferase, higher = more signal, called active from +8 up or from −8 down
[9] = small molecules captured by biotinylated probe aFST – biochemical, small-molecule microarray, fluorescence 635/667, stem cell growth factor project, primary screen (AID 1086); conditions: higher = more signal;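 note: score merges 667 nm fluorescence with signal-to-noise of each printed compound spot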
[10] = binders of probe aHhip on microarray, primary screen, stem cell growth factor project, biochemical, small-molecule microarray, fluorescence 635/667 (AID 1087); conditions: higher = more signal;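 note: score merges spot fluorescence at 667nm with spot signal to noise ratio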
[11] = tested on: PRMT1 (protein arginine N-methyltransferase 1); experiment: small molecules binding arginine methyltransferase PRMT1 – biochemical, small-molecule microarray, 635 nm fluorescence, primary screen (AID 1088); conditions: higher = more signal;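 note: binding of Prmt1 protein to compounds spotted on small-molecule microarray slides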
[12] = growth effects on S. cerevisiae YJM789 – YJM789 clinical isolate, OD600, 24 h, basal, primary screen (AID 1089); conditions: higher = more signal, called active from +8 up or from −8 down;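 note: growth of clinical yeast isolate S. cerevisiae YJM 789 seeded 1000 cells per well; test concentration not given here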
[13] = S. pombe growth modifiers, basal conditions – strain 972, OD600, 24 h, no modulator, primary screen (AID 1090);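 note: basal condition with compound alone and no growth modifier present; test concentration not given here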; conditions: S. pombe 972 growth, higher = more signal, called active from +8 up or from −8 down
[14] = budding yeast growth modifiers under rapamycin – strain BY4716, OD600, 96 h, primary screen (AID 1091); note: test concentration not given here; conditions: S. cerevisiae BY4716 + rapamycin, higher = more signal, called active from +8 up or from −8 down
[15] = target: Torsin-1A-interacting protein 2 (Homo sapiens) (UniProt Q8NFQ8); experiment: small molecules binding lysate-expressed LULL1 – cell lysate, human LULL1 lysate, 635/667 nm fluorescence, primary screen (AID 1092); conditions: small-molecule microarray, hLULL1 lysate binding, 635 nm fluorescence; higher = more signal;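 note: probe is lysate of COS7 cells overexpressing human LULL1; score merges per-feature 667 nm fluorescence with signal-to-noise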
[16] = optical density change of DRC41 E. coli – strain DRC41, OD650, 24 h, E. coli filamentation project, primary screen (AID 1093);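 note: MC1000 strain lacking acrAB efflux and sulA so SOS filamentation is blocked; test concentration not given here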; conditions: E. coli DRC41 growth, higher = more signal, called active from +8 up or from −8 down
[17] = probe aLefty2 binding to arrayed compounds – biochemical, biotinylated probe, 635/667 nm fluorescence, primary screen (AID 1094); conditions: small-molecule microarray, higher = more signal;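 note: score merges spot fluorescence near 667 nm with spot signal-to-noise ratio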
[18] = tested on: Noggin (protein binding on small-molecule microarray); experiment: small molecules binding Noggin protein – biochemical, 635/667 nm fluorescence, primary screen (AID 1095); conditions: 635 nm fluorescence, higher = more signal;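 note: score merges 667 nm feature fluorescence with signal to noise over triplicate slides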
[19] = target: Neurogenic locus notch homolog protein 3 (Homo sapiens) (UniProt Q9UM47); experiment: small molecules binding NOTCH3 protein – biochemical, 635/667 nm fluorescence, primary screen (AID 1096); conditions: small-molecule microarray, 635 nm fluorescence, higher = more signal
[20] = probe aEGFR binding to arrayed compounds – biochemical, biotinylated probe, 635/667 nm fluorescence, primary screen (AID 1097); conditions: small-molecule microarray, higher = more signal;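 note: probe is a biotinylated anti-EGFR antibody binding compounds printed on slides; score combines fluorescence near 667 nm and signal to noise of each spot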

Sequence of Pro-neuregulin-1, membrane-bound isoform (Homo sapiens) (Q02297 whole entry, looked up, the tested form may be a part, canonical isoform): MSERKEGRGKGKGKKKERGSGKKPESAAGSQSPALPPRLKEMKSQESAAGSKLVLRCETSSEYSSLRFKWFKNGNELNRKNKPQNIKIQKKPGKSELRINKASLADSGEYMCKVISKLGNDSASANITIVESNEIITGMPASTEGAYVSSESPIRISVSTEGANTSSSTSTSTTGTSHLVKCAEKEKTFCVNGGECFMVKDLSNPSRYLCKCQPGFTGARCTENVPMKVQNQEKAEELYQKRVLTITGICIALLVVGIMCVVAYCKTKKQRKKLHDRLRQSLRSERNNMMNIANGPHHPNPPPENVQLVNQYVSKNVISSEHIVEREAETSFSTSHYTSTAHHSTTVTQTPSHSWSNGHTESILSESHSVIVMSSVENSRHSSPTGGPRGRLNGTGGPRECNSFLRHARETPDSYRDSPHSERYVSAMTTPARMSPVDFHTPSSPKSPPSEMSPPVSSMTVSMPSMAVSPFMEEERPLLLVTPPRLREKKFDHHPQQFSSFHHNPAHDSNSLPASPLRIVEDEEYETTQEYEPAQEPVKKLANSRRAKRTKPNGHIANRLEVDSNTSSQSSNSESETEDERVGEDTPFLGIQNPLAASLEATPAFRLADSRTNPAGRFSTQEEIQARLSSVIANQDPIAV
Sequence of Torsin-1A-interacting protein 2 (Homo sapiens) (Q8NFQ8 whole entry, looked up): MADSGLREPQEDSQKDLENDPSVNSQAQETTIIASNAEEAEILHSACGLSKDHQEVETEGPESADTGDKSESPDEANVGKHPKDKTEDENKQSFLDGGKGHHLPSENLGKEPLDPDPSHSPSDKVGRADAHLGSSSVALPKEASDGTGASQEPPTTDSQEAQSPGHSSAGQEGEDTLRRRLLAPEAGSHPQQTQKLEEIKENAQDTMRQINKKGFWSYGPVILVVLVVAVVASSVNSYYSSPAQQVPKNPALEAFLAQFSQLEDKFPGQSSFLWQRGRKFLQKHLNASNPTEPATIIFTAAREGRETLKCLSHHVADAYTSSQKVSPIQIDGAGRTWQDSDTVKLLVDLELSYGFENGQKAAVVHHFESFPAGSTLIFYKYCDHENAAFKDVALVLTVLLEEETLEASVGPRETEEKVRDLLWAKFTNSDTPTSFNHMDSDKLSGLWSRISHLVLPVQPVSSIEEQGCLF
Sequence of Neurogenic locus notch homolog protein 2 (Homo sapiens) (Q04721 whole entry, looked up, canonical isoform): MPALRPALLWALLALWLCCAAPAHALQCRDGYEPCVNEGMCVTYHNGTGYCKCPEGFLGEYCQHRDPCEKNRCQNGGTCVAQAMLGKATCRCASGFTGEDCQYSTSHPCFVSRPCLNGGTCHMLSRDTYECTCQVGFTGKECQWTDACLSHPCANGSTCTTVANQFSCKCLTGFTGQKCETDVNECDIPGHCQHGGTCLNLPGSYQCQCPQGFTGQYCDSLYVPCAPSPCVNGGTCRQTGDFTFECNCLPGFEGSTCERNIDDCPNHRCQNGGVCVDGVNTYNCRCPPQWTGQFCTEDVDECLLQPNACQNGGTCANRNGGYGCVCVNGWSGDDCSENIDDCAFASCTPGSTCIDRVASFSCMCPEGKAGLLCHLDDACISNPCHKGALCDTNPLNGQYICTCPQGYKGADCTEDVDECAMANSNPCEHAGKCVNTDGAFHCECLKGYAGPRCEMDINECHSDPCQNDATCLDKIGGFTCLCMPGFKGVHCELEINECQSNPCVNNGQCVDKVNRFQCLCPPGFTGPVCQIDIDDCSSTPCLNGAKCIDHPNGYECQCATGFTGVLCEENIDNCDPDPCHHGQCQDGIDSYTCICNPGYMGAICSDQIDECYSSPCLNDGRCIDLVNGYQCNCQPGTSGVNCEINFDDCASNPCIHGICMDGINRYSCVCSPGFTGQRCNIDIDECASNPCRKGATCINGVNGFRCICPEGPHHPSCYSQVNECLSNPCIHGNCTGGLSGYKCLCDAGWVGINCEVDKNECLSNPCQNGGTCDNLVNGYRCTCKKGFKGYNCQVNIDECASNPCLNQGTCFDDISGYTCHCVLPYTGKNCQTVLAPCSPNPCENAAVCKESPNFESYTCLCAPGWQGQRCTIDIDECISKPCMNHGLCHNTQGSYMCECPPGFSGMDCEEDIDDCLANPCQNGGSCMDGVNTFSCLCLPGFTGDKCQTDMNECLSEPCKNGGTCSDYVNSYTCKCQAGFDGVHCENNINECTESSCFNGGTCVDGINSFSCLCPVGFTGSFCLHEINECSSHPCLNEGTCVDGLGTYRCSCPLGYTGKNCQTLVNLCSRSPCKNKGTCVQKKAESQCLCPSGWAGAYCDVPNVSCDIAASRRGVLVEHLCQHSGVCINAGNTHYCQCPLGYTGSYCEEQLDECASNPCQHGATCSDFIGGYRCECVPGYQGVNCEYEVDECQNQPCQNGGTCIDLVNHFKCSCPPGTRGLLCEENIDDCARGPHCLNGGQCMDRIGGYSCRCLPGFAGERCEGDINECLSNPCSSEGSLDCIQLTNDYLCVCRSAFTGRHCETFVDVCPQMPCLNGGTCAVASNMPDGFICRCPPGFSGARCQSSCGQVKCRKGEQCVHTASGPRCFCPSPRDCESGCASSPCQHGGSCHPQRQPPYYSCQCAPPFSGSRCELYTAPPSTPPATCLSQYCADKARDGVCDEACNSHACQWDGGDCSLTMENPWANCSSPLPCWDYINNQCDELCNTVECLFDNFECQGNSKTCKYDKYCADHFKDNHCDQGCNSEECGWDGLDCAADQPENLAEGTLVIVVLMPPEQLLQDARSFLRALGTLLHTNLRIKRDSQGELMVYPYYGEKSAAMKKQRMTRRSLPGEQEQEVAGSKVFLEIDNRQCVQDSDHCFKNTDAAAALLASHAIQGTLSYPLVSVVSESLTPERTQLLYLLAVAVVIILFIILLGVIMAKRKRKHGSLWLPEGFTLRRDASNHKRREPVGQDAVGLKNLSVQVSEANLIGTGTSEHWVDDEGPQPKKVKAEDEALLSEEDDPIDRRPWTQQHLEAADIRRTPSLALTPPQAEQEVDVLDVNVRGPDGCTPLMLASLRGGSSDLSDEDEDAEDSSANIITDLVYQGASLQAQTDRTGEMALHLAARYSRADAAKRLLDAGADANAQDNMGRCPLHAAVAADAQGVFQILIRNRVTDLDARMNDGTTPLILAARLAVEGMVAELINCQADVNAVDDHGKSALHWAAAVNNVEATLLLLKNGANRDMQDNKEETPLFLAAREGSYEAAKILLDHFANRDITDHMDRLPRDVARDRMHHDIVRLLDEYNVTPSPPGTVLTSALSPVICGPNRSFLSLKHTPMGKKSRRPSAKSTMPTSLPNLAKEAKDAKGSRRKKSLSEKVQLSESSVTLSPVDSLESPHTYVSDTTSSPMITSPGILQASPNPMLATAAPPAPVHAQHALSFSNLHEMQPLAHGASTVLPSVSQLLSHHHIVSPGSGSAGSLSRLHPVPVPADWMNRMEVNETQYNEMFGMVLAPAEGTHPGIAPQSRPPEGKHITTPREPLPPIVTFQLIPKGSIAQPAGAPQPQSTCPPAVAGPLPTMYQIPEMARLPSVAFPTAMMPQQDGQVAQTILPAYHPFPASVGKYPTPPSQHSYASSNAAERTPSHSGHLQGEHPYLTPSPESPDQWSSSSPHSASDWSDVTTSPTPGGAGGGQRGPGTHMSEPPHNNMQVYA

Structure (SMILES) | composite z-score [1] | composite z-score [2] | composite z-score [3] | composite z-score [4] | composite z-score [5] | composite z-score [6] | composite z-score [7] | z-score [8] | composite z-score [9] | composite z-score [10] | composite z-score [11] | z-score [12] | z-score [13] | z-score [14] | composite z-score [15] | z-score [16] | composite z-score [17] | composite z-score [18] | composite z-score [19] | composite z-score [20]
CO[C@H]1O[C@H](CO)[C@@H](OC(=O)Nc2ccccc2)[C@H](OC(=O)Nc2ccccc2-c2ccccc2)[C@H]1OC(=O)Nc1ccccc1-c1ccccc1 | 0.183 | 1.85 | -0.0449 | 0.567 | 0.555 | 1.31 | 1.3 | -0.114 (inactive) | 0.714 | -0.0296 | 1.54 | -2.03 (inactive) | -0.674 (inactive) | 1.22 (inactive) | 2.91 | 1.39 (inactive) | -0.0699 | 0.764 | 0.965 | -0.0978
C=CCN1C(=O)[C@@]2(O[C@@H](CCO)[C@H]([Si](C)(C)c3ccc(OC)cc3)[C@H]2C)c2cc(N3C(=O)c4cccc5cccc3c45)ccc21 | -0.149 | 0.0485 | -0.113 | 0.349 | 0.24 | 0.769 | 0.876 | -1.42 (inactive) | -0.169 | -0.0994 | 1.18 | 2.89 (inactive) | 1.89 (inactive) | 36.3 (active) | 1.15 | 1.93 (inactive) | -0.156 | -0.106 | -0.0485 | -0.147
CCCNC(=O)[C@@H]1c2ccccc2C(=O)N(Cc2cc(C(F)(F)F)cc(C(F)(F)F)c2)[C@H]1c1ccc(CO)cc1 | 0.684 | -0.27 | 0.0064 | 0.0859 | 0.394 | 0.519 | 1.2 | -0.0626 (inactive) | 0.361 | 0.0895 | 1.09 | 0.73 (inactive) | -1.69 (inactive) | -0.262 (inactive) | 1.34 | 0.315 (inactive) | 0.0758 | 0.261 | 0.523 | -0.0255
C[C@@H](OCc1ccccc1)C1NC(=O)[C@@]23C(=O)N[C@@H](Cc4ccccc4)C2[C@H](C)[C@@]2(C)O[C@H]2C3/C=C/C/C=C\CNC(=O)[C@@H]2CCCN2C1=O (stereo not given in full) | -0.0401 | -0.332 | -0.146 | -0.595 | -0.571 | -0.52 | 0.633 | 1.91 (inactive) | -0.111 | -0.343 | -0.449 | -0.399 (inactive) | -0.985 (inactive) | -0.266 (inactive) | -0.139 | 2.34 (inactive) | -0.0901 | -0.315 | -0.665 | -0.209
C=CCC1(CC=C)C[C@H]2CO[C@H](c3ccc(OC)cc3)N2C1=O | 0.79 | 0.533 | -0.107 | 0.201 | -0.412 | 0.0973 | 0.523 | -0.465 (inactive) | 0.132 | -0.0994 | -0.109 | -0.137 (inactive) | -2.77 (inactive) | -0.484 (inactive) | 0.288 | 2 (inactive) | 0.109 | 0.377 | -0.638 | -0.0204
CCCNC(=O)[C@@]1(Sc2ccc(C)cc2)CC(=O)N(Cc2cc(C(F)(F)F)cc(C(F)(F)F)c2)[C@@H]1c1ccc(CO)cc1I | 0.71 | 0.273 | -0.0775 | -0.84 | -0.472 | 1.16 | 0.242 | -1.25 (inactive) | 0.267 | -0.0237 | 0.491 | -5.07 (inactive) | -5.46 (inactive) | -0.894 (inactive) | 1.03 | 3.43 (inactive) | 0.024 | -1.35 | -0.168 | -0.118
C#CCOc1ccc(C[C@H]2C(=O)O[C@H](Cc3ccccc3)[C@H](/C=C/C3CC3)N2CC#C)cc1 | 0.372 | 0.259 | -0.14 | -0.118 | -0.487 | -0.13 | 0.141 | -4.41 (inactive) | -0.652 | -0.0074 | -0.746 | 1.35 (inactive) | -0.795 (inactive) | 0.519 (inactive) | 0.408 | 2.04 (inactive) | -0.139 | -0.493 | -1.74 | -0.206
C#CCN1C(C(=O)OCC)OC[C@H]1c1ccccc1 (stereo not given in full) | -0.551 | 2.59 | -0.128 | 0.389 | 0.678 | 0.0354 | -0.143 | -1.77 (inactive) | -0.0006 | -0.492 | 0.52 | -1.51 (inactive) | -2.08 (inactive) | -1.95 (inactive) | 3.77 | 1.92 (inactive) | -0.205 | 0.671 | 0.804 | -0.109
COc1ccc(C(=O)Nc2cccc(CN3C(=O)[C@@]4(O[C@@H](CCO)[C@H]([Si](C)(C)c5ccc(OC)cc5)[C@H]4C)c4ccccc43)c2)cc1 | 0.457 | -0.0176 | -0.0784 | 0.19 | 0.0782 | -0.0498 | 0.984 | -3.53 (inactive) | 0.0018 | -0.216 | 0.95 | 0.324 (inactive) | -9.44 (active) | 0.2 (inactive) | 1.35 | 1.68 (inactive) | 0.0005 | 0.297 | 0.0772 | -0.155
